# Experimental data taken from PubChem BioAssay (NCI).
# The panel holds about 83,000 compounds, 20% with a hit somewhere; the sample as a whole holds those more often.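 Activity criterion: percent growth below 10, measured after cells in 96-well plates were exposed to a single compound concentration for 48 hours.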 Values without a mark were called inactive. Activity calls are given as the source filed them.
# Columns and labels:
# Assay in all cases: NCI-60 one-dose screen, 48 h (100 = growth as untreated, 0 = no growth, -100 = all killed)
# Settings in all cases: 10 µM unless noted
# [1] = test system: DU-145 prostate
# [2] = test system: K-562 leukemia
# [3] = test system: MALME-3M melanoma
# [4] = test system: MDA-MB-231 breast
# [5] = test system: RXF 393 renal
# [6] = test system: SF-268 CNS
# [7] = test system: SF-295 CNS
# [8] = test system: SF-539 CNS
# [9] = test system: UACC-257 melanoma
# [10] = test system: M14 melanoma
# [11] = test system: HCT-15 colon
# [12] = test system: HT29 colon
# [13] = test system: SNB-75 CNS
# [14] = test system: SNB-19 CNS
# [15] = test system: U251 CNS
# [16] = test system: PC-3 prostate
# [17] = test system: SK-MEL-5 melanoma
# [18] = test system: UACC-62 melanoma
# [19] = test system: LOX IMVI melanoma
# [20] = test system: SK-MEL-28 melanoma
SMILES,growth [1],growth [2],growth [3],growth [4],growth [5],growth [6],growth [7],growth [8],growth [9],growth [10],growth [11],growth [12],growth [13],growth [14],growth [15],growth [16],growth [17],growth [18],growth [19],growth [20]
COc1ccc2[nH]c(O)c(C(=Nc3ccc(N(C)C(=O)CN4CCN(C)CC4)cc3)c3ccccc3)c2c1,27.7%,5.35% (active),43.5%,28.4%,-25.1% (active),30.7%,48.3%,-38.9% (active),65.9%,29.3%,24.7%,18%,-5.94% (active),57.5%,45.1%,56.6%,67.3%,75.3%,9.09% (active),42.4%
CCCCOc1nc2ccccc2cc1C1CNC(=O)c2ccccc2N1 (stereo not given),10.7%,12.8%,45.6%,47.5%,-14.3% (active),43.6%,-5.68% (active),-25.5% (active),57.2%,-23.1% (active),15.3%,0.868% (active),3.14% (active),33.4%,18.6%,24.7%,15.6%,32.6%,27.1%,45.8%
CNC(=O)CCN1CCN(CC/C=C2\c3ccccc3Sc3ccc(Cl)cc32)CC1,90.5%,32.4%,98%,102%,21.6%,77.5%,98.5%,97.3%,-30.9% (active),81.3%,63.2%,58.2%,74.3%,98.6%,77.8%,8.82% (active),79.6%,60.4%,72%,-51.5% (active)
Cc1cccc(NC(=O)CSc2nc3ccccc3[nH]2)c1,107%,102%,105%,88.5%,99%,95.2%,105%,98.1%,111%,107%,104%,122%,84.2%,94.9%,101%,91%,103%,85.1%,96.8%,101%
Cc1ccc(NS(=O)(=O)c2ccc3c(c2)C2OCCC2C(c2ccc(C(=O)C(C)C)cc2)N3)cc1C (stereo not given),60.9%,33.6%,17.1%,76.5%,65.4%,57.8%,31.9%,66%,23.9%,50%,32.3%,44.9%,61.8%,68.2%,49.1%,28.8%,-32.4% (active),47.2%,64.2%,51.3%
Cn1c(-c2c(N)n(Cc3cccnc3)c3nc(C#N)c(C#N)nc23)nc2ccccc21,95.7%,51.1%,53.5%,89.2%,65.9%,98.8%,110%,64.7%,102%,91.1%,94.5%,92.1%,96.6%,103%,94.3%,66%,89.2%,89.8%,97.4%,113%
CC(C)CC(NC(=O)CN(Cc1ccccc1)S(C)(=O)=O)C(=O)O (stereo not given),104%,78%,98.8%,111%,80.3%,109%,96.4%,90.9%,103%,97%,101%,97.4%,80%,91.6%,103%,90.1%,95%,89.2%,100%,100%
COc1cccc(C(=O)NCCCNc2cc(-c3cn(-c4ccccc4)nc3-c3cccc(OC)c3)ccn2)c1,65.8%,22.8%,51.7%,44%,66.8%,63.9%,44%,85.3%,30%,34.4%,35.5%,27.7%,63.5%,65%,39.7%,27.4%,9.17% (active),26.2%,51.8%,65.7%
COc1cccc(-c2nc3sccn3c2-c2ccnc(NCCNS(=O)(=O)c3cccc(F)c3)c2)c1,29.7%,19%,46.6%,64.6%,39.9%,37.8%,15.5%,70.7%,44.6%,33.3%,25.1%,27.9%,27.4%,59.2%,45.4%,14.1%,2.05% (active),-17.9% (active),32.7%,56.1%
Cc1ccc(S(=O)(=O)n2cc(CNc3ccc(N4CCOCC4=O)cc3)c3ccccc32)cc1,67.6%,82.4%,62.9%,87.8%,-8.02% (active),89.4%,88.7%,96.8%,86.6%,93.3%,74.7%,89.1%,73.4%,97.7%,95.1%,89.6%,93%,78.2%,87.2%,101%
CCCc1cc2c(=O)c(C(=O)OC)c[nH]c2cc1N(CC)CC,112%,96.2%,95.4%,108%,29.3%,102%,85.2%,97.6%,136%,110%,95.9%,110%,104%,99.1%,104%,79.6%,91.5%,83%,108%,112%
Cc1ccc(CCC(=O)Nc2ncc(Cc3cc(Cl)ccc3Cl)s2)o1,13.8%,9.78% (active),41.5%,12.4%,-8.55% (active),57.6%,7.41% (active),-16.4% (active),66.9%,6.18% (active),12.5%,4.92% (active),-1.75% (active),21.7%,18%,23.6%,7.9% (active),21.2%,13.3%,55.7%
O=C(N=c1oc2ccccc2cc1-c1cc2ccccc2[nH]1)c1ccc(Cl)cc1,51.3%,26.5%,94.1%,51.2%,59.9%,35.5%,60.3%,52.8%,98.7%,79.7%,25.7%,65.7%,53.6%,32.6%,28.9%,27.2%,96.1%,63.1%,60.5%,95.3%
CC/C=C\C[C@H](O)C/C=C1/C(=O)C=C[C@@H]1C/C=C\CCCCO,28.3%,6.44% (active),34.7%,8.29% (active),56.1%,78.3%,10.6%,14.5%,34%,16.4%,2.31% (active),-39% (active),76.1%,55.8%,-33% (active),0.486% (active),10.5%,-23.3% (active),-68.9% (active),16.7%
O=C(/C=C/c1cccc(O)c1)c1cccc(-n2cc(-c3ccc4ccccc4c3)[nH]c2=O)c1,-17.3% (active),-40.4% (active),-6.88% (active),14.7%,29.8%,-6.97% (active),6.57% (active),-88.3% (active),99.6%,16.2%,2.35% (active),-72.7% (active),4.8% (active),-43.2% (active),-86.6% (active),5.01% (active),-2.25% (active),11.4%,-78.2% (active),42.9%
